Where “and” joins values, the source holds several entries; their conditions need not be identical. Equal entries are not always repeated. Structures can show the parent of a compound that is named as a salt.
How the values were obtained:
Test in all cases: cell viability relative to vehicle control; higher = less cytotoxic
Conditions in all cases: 10 µM
K562 = tested on: K562
Outline: (§1)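 Mutant clones made by CRISPR editing and their isogenic wild-type counterparts, from four leukaemia lines, were exposed to a single 10 µM dose of each library compound for 48 h. The supernatant was then removed and CellTiter-Glo luminescence was read. Viability was reported as percent of the on-plate vehicle control.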

MARIMO = tested on: MARIMO
Outline: as §1

MOLM14 = tested on: MOLM14
Outline: as §1

OCI-AML2 = tested on: OCI-AML2
Outline: as §1

Structure (SMILES) | cell viability (K562; SRSF2 genotype: SRSF2 P95H/wt) | cell viability (K562; SRSF2 genotype: SRSF2 wt/wt) [%] | cell viability (MARIMO; SRSF2 genotype: SRSF2 P95H/wt) [%] | cell viability (MARIMO; SRSF2 genotype: SRSF2 wt/wt) [%] | cell viability (MOLM14; SRSF2 genotype: SRSF2 P95H/wt) [%] | cell viability (MOLM14; SRSF2 genotype: SRSF2 wt/wt) [%] | cell viability (OCI-AML2; SRSF2 genotype: P95H/wt) [%] | cell viability (OCI-AML2; SRSF2 genotype: wt/wt) [%]
CO[C@@H](C(=O)N1Cc2[nH]nc(NC(=O)c3ccc(N4CCN(C)CC4)cc3)c2C1)c1ccccc1 | 40.2% and 48.7% | 34.3 | 63.3 | 69.4 | 14.3 | 12.9 | 6.56 | 19.3
CCOC(=O)C1=C(COCCN)NC(C)=C(C(=O)OC)C1c1ccccc1Cl (stereo not drawn) [Amlodipine (Norvasc)] | 83% and 92.4% | 84.4 | 73.8 | 78.3 | 53.3 | 62.5 | 38.9 | 50
O=C1OC(C(O)CO)C([O-])=C1O.[Na+] (stereo not drawn) [Sodium erythorbate] | 104% and 106% | 114 | 106 | 107 | 102 | 110 | 114 | 119
CN1CCCC(n2nc(Cc3ccc(Cl)cc3)c3ccccc3c2=O)CC1 (stereo not drawn) [Azelastine hydrochloride (Astelin)] | 87% and 91% | 92.6 | 88.1 | 90.3 | 78.9 | 88.6 | 75.9 | 72.6
Cc1ccc(C(C)C)cc1 [p-Cymene] | 111% and 96.9% | 113 | 95.9 | 99.5 | 100 | 106 | 117 | 119
CC1(C)C(O[C@@H]2OC[C@@H](O)[C@H](O)[C@H]2O)CC[C@]23CC24CC[C@]2(C)[C@@H]([C@@]5(C)CC[C@@H](C(C)(C)O)O5)[C@H](O)C[C@@]2(C)C4C[C@@H](O[C@@H]2O[C@H](CO)[C@@H](O)[C@H](O)[C@H]2O)C13 (stereo partly drawn) [Astragaloside IV] | 110% and 114% | 113 | 112 | 102 | 108 | 114 | 116 | 102
NC(=O)N1CCC(CC(=O)N2CCC([C@H]3c4ncc(Br)cc4CCc4cc(Cl)cc(Br)c43)CC2)CC1 | 49.1% and 62.3% | 52.4 | 44.8 | 45.7 | 37.4 | 35.7 | 38 | 32
C[C@@H]1CCO[C@H]2Cn3cc(C(=O)NCc4ccc(F)cc4F)c(=O)c(O)c3C(=O)N12 | 84.5% and 87% | 77.5 | 84.3 | 98.4 | 94.1 | 94 | 92 | 98.5
COc1ccccc1S(=O)(=O)Nc1ccc2c(c1)CN(C)C(=O)N2 | 81.5% and 75.9% | 76.5 | 48.9 | 46.6 | 33.4 | 34.5 | 27.1 | 40.2
O=C1N=C(O)NC1(c1ccccc1)c1ccccc1 [Phenytoin sodium (Dilantin)] | 98% and 104% | 96.8 | 104 | 103 | 97.7 | 102 | 103 | 94
CC(=O)O[C@]1(C(C)=O)CC[C@H]2[C@@H]3C[C@H](C)C4=CC(=O)C=C[C@]4(C)[C@@]3(F)[C@@H](O)C[C@@]21C [Fluorometholone Acetate] | 93.4% and 95.3% | 85.4 | 96.4 | 105 | 97.6 | 93.5 | 99.5 | 113
C=C(C)C1CC=C(C)CC1 (single isomer, unassigned; (+)) [(+)-Dipentene] | 114% and 103% | 116 | 104 | 108 | 110 | 108 | 109 | 115
CC1=CC(=O)[C@@H]2C[C@H]1C2(C)C [(-)-Verbenone] | 105% and 102% | 96.3 | 92.5 | 98.8 | 90.8 | 95.7 | 87.2 | 96.3
C=CC(=O)Nc1cccc(Oc2nc(Nc3ccc(N4CCN(C)CC4)cc3OC)ncc2Cl)c1 | 102% and 107% | 103 | 85.8 | 98.7 | 57.6 | 84.8 | 92 | 83.9
Oc1ccc(Cc2nc3c(Cc4ccccc4)nc(-c4ccc(O)cc4)cn3c2O)cc1 [Coelenterazine] | 96.7% and 92.9% | 101 | 94.9 | 93.5 | 86.2 | 97 | 98.8 | 98
COc1ccc(S(=O)(=O)Nc2nc(-c3cccc([N+](=O)[O-])c3)cs2)cc1OC | 104% and 99% | 92.7 | 97.4 | 112 | 93.3 | 100 | 95.4 | 108
CCOC(=O)C1=C(N)Oc2ccc(Br)cc2C1C(C#N)C(=O)OCC (stereo not drawn) | 84.9% and 89.9% | 86.5 | 65.6 | 56 | 48.6 | 74.9 | 67.4 | 66
Nc1cc(C(F)(F)F)c(-c2cc(N3CCOCC3)nc(N3CCOCC3)n2)cn1 | 30.2% and 37.9% | 31.9 | 23.2 | 20.3 | 11.9 | 11 | 11.6 | 15.7
CC(C)(Sc1cc(C(C)(C)C)c(O)c(C(C)(C)C)c1)Sc1cc(C(C)(C)C)c(O)c(C(C)(C)C)c1 [Probucol] | 98.5% and 99.2% | 102 | 99.7 | 105 | 102 | 105 | 105 | 103
CN(C)CCc1c[nH]c2ccc(CS(=O)(=O)N3CCCC3)cc12 [Almotriptan malate (Axert)] | 101% and 87% | 91 | 84.3 | 101 | 96.9 | 95.9 | 99.2 | 87.6
COCC(=O)Nc1cc(Sc2ccccc2)ccc1N=C(NC(=O)OC)NC(=O)OC [Febantel] | 98.1% and 91.8% | 97.1 | 98.9 | 107 | 97.9 | 110 | 98.3 | 102

Structure (SMILES) | cell viability (K562; SRSF2 genotype: SRSF2 P95H/wt) | cell viability (K562; SRSF2 genotype: SRSF2 wt/wt) [%] | cell viability (MARIMO; SRSF2 genotype: SRSF2 P95H/wt) [%] | cell viability (MARIMO; SRSF2 genotype: SRSF2 wt/wt) [%] | cell viability (MOLM14; SRSF2 genotype: SRSF2 P95H/wt) [%] | cell viability (MOLM14; SRSF2 genotype: SRSF2 wt/wt) [%] | cell viability (OCI-AML2; SRSF2 genotype: P95H/wt) [%] | cell viability (OCI-AML2; SRSF2 genotype: wt/wt) [%]
NC(=O)N/N=C/c1ccc([N+](=O)[O-])o1 [Nitrofurazone (Nitrofural)] | 98.5% and 94.8% | 96.7 | 104 | 100 | 96.8 | 99.5 | 102 | 103
Cc1cc2c(F)c(Oc3ncnn4cc(OC[C@@H](C)OC(=O)[C@H](C)N)c(C)c34)ccc2[nH]1 | 89.4% and 85.9% | 82 | 93.5 | 104 | 82 | 87.4 | 78.8 | 81.5
Cn1nnnc1SCC1=C(C(=O)O)N2C(=O)[C@@H](NC(=O)[C@H](OC=O)c3ccccc3)[C@H]2SC1 [S3638 Cefamandole (nafate).cdx] | 103% and 97.5% | 102 | 97.5 | 103 | 99.4 | 104 | 97.7 | 97.6
O=C(/C=C/c1ccc(O)c2c1[C@H](C(=O)O)[C@@H](c1ccc(O)c(O)c1)O2)O[C@H](Cc1ccc(O)c(O)c1)C(=O)O [Lithospermic acid] | 96.8% and 101% | 96 | 97.9 | 88.7 | 104 | 99.9 | 88.6 | 97.6
CCC1=C(C)CN(C(=O)NCCc2ccc(S(=O)(=O)NC(=O)N[C@H]3CC[C@H](C)CC3)cc2)C1=O [Glimepiride] | 101% and 82.6% | 93.7 | 91.7 | 116 | 94.6 | 92.4 | 97.3 | 105
O=C([O-])c1ccccc1O.[Na+] [Sodium salicylate] | 93.7% and 88.7% | 85.5 | 94.4 | 97 | 97 | 94.1 | 91.2 | 98
NC(=S)c1ccncc1 [Thioisonicotinamide] | 107% and 101% | 98.9 | 96.9 | 105 | 103 | 105 | 99.4 | 110
OC[C@H]1O[C@@](CO)(OC[C@@]2(OC[C@@]3(OC[C@@]4(O[C@H]5O[C@H](CO)[C@@H](O)[C@H](O)[C@H]5O)O[C@H](CO)[C@@H](O)[C@@H]4O)O[C@H](CO)[C@@H](O)[C@@H]3O)O[C@H](CO)[C@@H](O)[C@@H]2O)[C@@H](O)[C@@H]1O [1F-Fructofuranosylnystose] | 110% and 109% | 104 | 109 | 103 | 103 | 107 | 101 | 108
C[C@H](CSC(=O)c1ccccc1)C(=O)N1C[C@@H](Sc2ccccc2)C[C@H]1C(=O)O [Zofenopril calcium] | 106% and 100% | 106 | 104 | 96.9 | 98.3 | 108 | 116 | 121
N#Cc1cc2cc(CN3CCC(Nc4ncnc5sc(CC(F)(F)F)cc45)CC3)ccc2[nH]1 | 3.53% and 2.57% | 19.3 | 44.3 | 51.2 | 22.6 | 23.4 | 0.63 | 21.5
C#Cc1cccc(Nc2ncnc3cc(OCCOC)c(OCCO)cc23)c1 [OSI-420 (Desmethyl Erlotinib)] | 43.5% and 54.3% | 44.4 | 53.9 | 49.5 | 32.1 | 29.9 | 30.6 | 37.5
Cc1cc(NS(=O)(=O)c2ccc(N)cc2)nc(C)n1 [sulfaisodimidine] | 103% | 112 | 106 | 101 | 106 | 106 | 112 | 102
Nc1ncnc2c1ncn2C1CC(O)C(CO)O1 (stereo not drawn) [2'-Deoxyadenosine monohydrate] | 113% and 106% | 105 | 96.4 | 94.5 | 102 | 99.6 | 95.5 | 96.5
CCN(CC)CC#CCOC(=O)C(O)(c1ccccc1)C1CCCCC1 (stereo not drawn) [Oxybutynin chloride] | 94.9% and 97.5% | 88.6 | 79.8 | 96 | 83 | 101 | 80.8 | 91.8
O=C(Cc1ccc(-c2ccc(OCCN3CCOCC3)cc2)cn1)NCc1ccccc1 | 10.7% and 34.3% | 33 | 6.74 | 9.4 | 1.55 | 2.72 | 4.61 | 8.35
CCOc1nc2cccc(C(=O)OC(C)OC(=O)OC3CCCCC3)c2n1Cc1ccc(-c2ccccc2-c2nn[nH]n2)cc1 (stereo not drawn) [Candesartan cilexetil (Atacand)] | 95.6% and 97.9% | 75.5 | 98.8 | 106 | 62.2 | 87.1 | 90 | 72.1
N[C@H]1CC[C@H](N[C@@H]2C[C@H]2c2ccccc2)CC1 | 96% and 97.8% | 93.3 | 89.7 | 88.5 | 87.5 | 86.2 | 71.3 | 84.6
C[C@@H](OC[C@@]1(c2ccccc2)CC[C@]2(CCC(=O)N2)CN1)c1cc(C(F)(F)F)cc(C(F)(F)F)c1 [Rolapitant] | 54% and 72.1% | 68.8 | 52.3 | 48.8 | 54.5 | 44.5 | 45.2 | 39.1
CC(C)CC(=O)Nc1n[nH]c2c1CN(C(=O)C1CCN(C)CC1)C2(C)C | 37.5% and 39.7% | 38.4 | 15.8 | 6.67 | 2.48 | 1.14 | 8.45 | 17.8
Cc1cc(O)c2c(c1)C(=O)c1cc(O)cc(O)c1C2=O [Emodin] | 85.5% and 86.8% | 90.4 | 90.9 | 100 | 109 | 107 | 89.1 | 83.7
